Results from article PMC7862700, “An all-to-all approach to the identification of sequence-specific readers for epigenetic DNA modifications on cytosine”.

Legend:
Test in all cases: DAPPL (digital affinity profiling via proximity ligation, sequencing); 10 mM Tris-HCl pH 7.5, 50 mM NaCl, 1 mM DTT, 4% glycerol, room temperature, 30 min; GST-TFs on glutathione beads, 16-mer random dsDNA library, 0.1% formaldehyde crosslink after washing; high values mean tight binding
Details in all cases: protein: recombinant; tags: N-terminal GST; dsDNA, one strand shown
FLI1 = molecular target: T1, FLI1 (Homo sapiens, UniProt Q01543 1-452)
T1 sequence: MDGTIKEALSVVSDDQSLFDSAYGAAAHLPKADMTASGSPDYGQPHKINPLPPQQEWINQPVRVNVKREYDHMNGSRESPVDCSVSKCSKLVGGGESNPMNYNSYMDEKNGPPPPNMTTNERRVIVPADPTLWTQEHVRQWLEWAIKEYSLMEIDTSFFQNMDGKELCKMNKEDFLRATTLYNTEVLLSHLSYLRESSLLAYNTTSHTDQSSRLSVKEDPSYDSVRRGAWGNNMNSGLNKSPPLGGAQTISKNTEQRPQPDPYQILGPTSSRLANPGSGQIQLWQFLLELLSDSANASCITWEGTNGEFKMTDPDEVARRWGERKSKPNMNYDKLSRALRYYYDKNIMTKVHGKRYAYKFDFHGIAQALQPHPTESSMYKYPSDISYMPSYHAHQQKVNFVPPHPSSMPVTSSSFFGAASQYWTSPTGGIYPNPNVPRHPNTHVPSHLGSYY
Outline: (§1)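 The binding signal reported is, for every hexamer, its read frequency for a factor over its read frequency for the tag-only sample. Reads came from pools of yeast-expressed, GST-fused human transcription factors on glutathione beads, barcoded with DNA and mixed with that sample, which were incubated with 200 nmole of a random double-stranded 16-mer DNA library in Tris/NaCl/DTT/glycerol buffer at room temperature for 30 min. After washing, the pools were crosslinked with 0.1% formaldehyde, proximity-ligated with BsaI/T4 ligase for 1 h at 37 °C, PCR-amplified and sequenced on an Illumina NextSeq500.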

ELK1 = molecular target: T2, ELK1 (Homo sapiens, UniProt P19419 1-428)
T2 sequence: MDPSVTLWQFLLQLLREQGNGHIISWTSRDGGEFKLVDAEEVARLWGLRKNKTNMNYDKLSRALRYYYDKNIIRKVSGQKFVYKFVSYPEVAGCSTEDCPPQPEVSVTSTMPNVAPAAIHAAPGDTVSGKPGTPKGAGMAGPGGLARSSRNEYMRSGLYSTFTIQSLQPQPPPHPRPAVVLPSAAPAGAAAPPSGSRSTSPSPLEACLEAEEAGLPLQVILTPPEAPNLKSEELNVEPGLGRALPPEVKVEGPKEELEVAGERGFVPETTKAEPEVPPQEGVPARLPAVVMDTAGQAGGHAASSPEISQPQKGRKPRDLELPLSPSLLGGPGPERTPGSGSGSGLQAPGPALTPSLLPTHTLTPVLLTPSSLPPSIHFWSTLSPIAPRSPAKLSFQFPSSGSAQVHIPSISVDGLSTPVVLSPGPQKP
Outline: as §1

GABPA = molecular target: T3, GABPA (Homo sapiens, UniProt Q06546 1-454)
T3 sequence: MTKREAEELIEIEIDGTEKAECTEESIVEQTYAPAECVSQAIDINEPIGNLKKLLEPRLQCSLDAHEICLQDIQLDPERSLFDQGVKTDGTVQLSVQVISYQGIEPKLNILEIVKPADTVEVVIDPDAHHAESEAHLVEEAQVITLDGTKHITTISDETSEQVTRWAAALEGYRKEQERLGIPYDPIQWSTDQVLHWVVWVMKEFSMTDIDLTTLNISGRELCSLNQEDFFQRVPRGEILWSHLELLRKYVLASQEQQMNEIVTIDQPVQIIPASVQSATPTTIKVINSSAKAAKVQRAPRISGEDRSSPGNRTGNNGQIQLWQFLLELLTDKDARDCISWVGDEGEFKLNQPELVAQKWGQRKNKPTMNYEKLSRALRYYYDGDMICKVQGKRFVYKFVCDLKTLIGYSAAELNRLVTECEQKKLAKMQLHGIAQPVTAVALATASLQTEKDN
Outline: as §1

ERG = molecular target: T4, ERG (Homo sapiens, UniProt P11308 1-479)
T4 sequence: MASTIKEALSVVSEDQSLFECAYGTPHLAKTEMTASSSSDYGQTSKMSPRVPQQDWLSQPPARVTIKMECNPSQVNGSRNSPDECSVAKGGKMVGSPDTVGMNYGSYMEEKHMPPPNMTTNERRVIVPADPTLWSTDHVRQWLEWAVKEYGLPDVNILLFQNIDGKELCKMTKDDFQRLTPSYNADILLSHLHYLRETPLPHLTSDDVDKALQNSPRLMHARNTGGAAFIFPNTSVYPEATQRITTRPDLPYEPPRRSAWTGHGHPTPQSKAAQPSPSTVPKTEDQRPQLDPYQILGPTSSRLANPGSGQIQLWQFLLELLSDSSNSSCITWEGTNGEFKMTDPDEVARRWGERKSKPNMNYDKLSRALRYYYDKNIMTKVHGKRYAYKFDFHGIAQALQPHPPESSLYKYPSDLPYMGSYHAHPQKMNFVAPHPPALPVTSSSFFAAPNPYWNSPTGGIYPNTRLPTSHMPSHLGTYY
Outline: as §1

ELF1 = ELF1 (Homo sapiens, UniProt P32519 1-619)
Outline: as §1

EHF = molecular target: T5, EHF (Homo sapiens, UniProt Q9NZC4 1-300)
T5 sequence: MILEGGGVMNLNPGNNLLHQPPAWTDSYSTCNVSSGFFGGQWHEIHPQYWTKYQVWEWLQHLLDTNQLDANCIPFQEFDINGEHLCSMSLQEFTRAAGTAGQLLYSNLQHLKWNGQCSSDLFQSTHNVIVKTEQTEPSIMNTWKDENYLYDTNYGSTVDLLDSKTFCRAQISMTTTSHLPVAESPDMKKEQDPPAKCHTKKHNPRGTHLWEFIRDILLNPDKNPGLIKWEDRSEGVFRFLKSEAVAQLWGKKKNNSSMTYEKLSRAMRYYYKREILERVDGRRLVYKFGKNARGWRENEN
Outline: as §1

SPI1 = SPI1 (Homo sapiens, UniProt P17947 1-270)
Outline: as §1

SPIB = SPIB (Homo sapiens, UniProt Q01892 1-262)
Outline: as §1

ELK3 = molecular target: T6, ELK3 (Homo sapiens, UniProt P41970 1-407)
T6 sequence: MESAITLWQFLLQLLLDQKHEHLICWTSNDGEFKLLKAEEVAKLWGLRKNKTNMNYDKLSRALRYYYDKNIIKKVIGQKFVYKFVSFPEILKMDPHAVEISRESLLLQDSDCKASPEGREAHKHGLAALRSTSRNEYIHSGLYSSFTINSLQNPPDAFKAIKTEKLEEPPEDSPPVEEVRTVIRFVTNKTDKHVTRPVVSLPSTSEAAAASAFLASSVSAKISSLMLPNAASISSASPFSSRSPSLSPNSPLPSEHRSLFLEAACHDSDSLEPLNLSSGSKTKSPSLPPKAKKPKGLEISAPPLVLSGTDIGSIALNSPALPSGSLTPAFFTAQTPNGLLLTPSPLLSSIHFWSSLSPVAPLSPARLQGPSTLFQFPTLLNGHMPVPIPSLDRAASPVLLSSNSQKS
Outline: as §1

SPIB, sequence (Q01892 whole entry): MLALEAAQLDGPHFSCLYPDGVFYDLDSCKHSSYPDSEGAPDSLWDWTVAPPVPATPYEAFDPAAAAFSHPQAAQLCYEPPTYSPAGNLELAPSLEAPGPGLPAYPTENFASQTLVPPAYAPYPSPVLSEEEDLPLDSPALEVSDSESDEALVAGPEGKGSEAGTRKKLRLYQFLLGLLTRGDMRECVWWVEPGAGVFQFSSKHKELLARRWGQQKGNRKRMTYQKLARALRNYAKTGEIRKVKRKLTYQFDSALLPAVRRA
ELF1, sequence (P32519 whole entry): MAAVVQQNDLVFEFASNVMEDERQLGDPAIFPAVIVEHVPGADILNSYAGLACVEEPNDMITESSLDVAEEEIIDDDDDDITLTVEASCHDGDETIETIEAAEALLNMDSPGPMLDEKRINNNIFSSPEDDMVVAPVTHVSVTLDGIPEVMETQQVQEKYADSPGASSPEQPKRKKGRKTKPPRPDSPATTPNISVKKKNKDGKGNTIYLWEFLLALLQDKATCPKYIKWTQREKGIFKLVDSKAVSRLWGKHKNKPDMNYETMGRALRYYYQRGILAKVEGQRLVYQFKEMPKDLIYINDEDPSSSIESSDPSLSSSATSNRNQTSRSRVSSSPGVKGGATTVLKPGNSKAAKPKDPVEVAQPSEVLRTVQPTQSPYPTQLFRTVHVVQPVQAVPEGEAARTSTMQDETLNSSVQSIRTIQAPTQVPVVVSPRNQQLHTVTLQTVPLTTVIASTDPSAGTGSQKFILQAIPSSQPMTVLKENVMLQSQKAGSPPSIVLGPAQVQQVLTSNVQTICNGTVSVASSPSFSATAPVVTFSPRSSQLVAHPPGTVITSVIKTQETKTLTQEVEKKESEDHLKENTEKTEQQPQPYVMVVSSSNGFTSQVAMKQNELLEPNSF

| Sequence | binding signal (FLI1) | binding signal (ELK1) | binding signal (GABPA) | binding signal (ERG) | binding signal (ELF1) | binding signal (EHF) | binding signal (SPI1) | binding signal (SPIB) | binding signal (ELK3) |
| --- | --- | --- | --- | --- | --- | --- | --- | --- | --- |
| CCCGCT | 1.38 fold enrichment (6-mer frequency, TF over GST control) | 1.31 fold enrichment (6-mer frequency, TF over GST control) | 1.34 fold enrichment (6-mer frequency, TF over GST control) | 1.3 fold enrichment (6-mer frequency, TF over GST control) | 1.44 fold enrichment (6-mer frequency, TF over GST control) | 1.48 fold enrichment (6-mer frequency, TF over GST control) | 1.37 fold enrichment (6-mer frequency, TF over GST control) | 1.35 fold enrichment (6-mer frequency, TF over GST control) | 1.35 fold enrichment (6-mer frequency, TF over GST control) |
| TGGCCT | 1.59 fold enrichment (6-mer frequency, TF over GST control) | 1.37 fold enrichment (6-mer frequency, TF over GST control) | 1.51 fold enrichment (6-mer frequency, TF over GST control) | 1.54 fold enrichment (6-mer frequency, TF over GST control) | 1.48 fold enrichment (6-mer frequency, TF over GST control) | 1.5 fold enrichment (6-mer frequency, TF over GST control) | 1.55 fold enrichment (6-mer frequency, TF over GST control) | 1.48 fold enrichment (6-mer frequency, TF over GST control) | 1.29 fold enrichment (6-mer frequency, TF over GST control) |
| TAATTA | 1.24 fold enrichment (6-mer frequency, TF over GST control) | 1.2 fold enrichment (6-mer frequency, TF over GST control) | 1.23 fold enrichment (6-mer frequency, TF over GST control) | 1.3 fold enrichment (6-mer frequency, TF over GST control) | 1.3 fold enrichment (6-mer frequency, TF over GST control) | 1.22 fold enrichment (6-mer frequency, TF over GST control) | 1.25 fold enrichment (6-mer frequency, TF over GST control) | 1.27 fold enrichment (6-mer frequency, TF over GST control) | 1.24 fold enrichment (6-mer frequency, TF over GST control) |
| CCTTGC | 1.31 fold enrichment (6-mer frequency, TF over GST control) | 1.28 fold enrichment (6-mer frequency, TF over GST control) | 1.33 fold enrichment (6-mer frequency, TF over GST control) | 1.2 fold enrichment (6-mer frequency, TF over GST control) | 1.45 fold enrichment (6-mer frequency, TF over GST control) | 1.28 fold enrichment (6-mer frequency, TF over GST control) | 1.27 fold enrichment (6-mer frequency, TF over GST control) | 1.24 fold enrichment (6-mer frequency, TF over GST control) | 1.16 fold enrichment (6-mer frequency, TF over GST control) |
| TGAACA | 1.25 fold enrichment (6-mer frequency, TF over GST control) | 1.23 fold enrichment (6-mer frequency, TF over GST control) | 1.18 fold enrichment (6-mer frequency, TF over GST control) | 1.21 fold enrichment (6-mer frequency, TF over GST control) | 1.26 fold enrichment (6-mer frequency, TF over GST control) | 1.27 fold enrichment (6-mer frequency, TF over GST control) | 1.14 fold enrichment (6-mer frequency, TF over GST control) | 1.23 fold enrichment (6-mer frequency, TF over GST control) | 1.33 fold enrichment (6-mer frequency, TF over GST control) |
| CAATCC | 1.17 fold enrichment (6-mer frequency, TF over GST control) | 1.19 fold enrichment (6-mer frequency, TF over GST control) | 1.26 fold enrichment (6-mer frequency, TF over GST control) | 1.24 fold enrichment (6-mer frequency, TF over GST control) | 1.22 fold enrichment (6-mer frequency, TF over GST control) | 1.07 fold enrichment (6-mer frequency, TF over GST control) | 1.12 fold enrichment (6-mer frequency, TF over GST control) | 1.2 fold enrichment (6-mer frequency, TF over GST control) | 1.08 fold enrichment (6-mer frequency, TF over GST control) |
| TGCTAA | 1.24 fold enrichment (6-mer frequency, TF over GST control) | 1.37 fold enrichment (6-mer frequency, TF over GST control) | 1.18 fold enrichment (6-mer frequency, TF over GST control) | 1.23 fold enrichment (6-mer frequency, TF over GST control) | 1.22 fold enrichment (6-mer frequency, TF over GST control) | 1.27 fold enrichment (6-mer frequency, TF over GST control) | 1.34 fold enrichment (6-mer frequency, TF over GST control) | 1.28 fold enrichment (6-mer frequency, TF over GST control) | 1.29 fold enrichment (6-mer frequency, TF over GST control) |
| ATAAAT | 1.14 fold enrichment (6-mer frequency, TF over GST control) | 1.15 fold enrichment (6-mer frequency, TF over GST control) | 1.15 fold enrichment (6-mer frequency, TF over GST control) | 1.15 fold enrichment (6-mer frequency, TF over GST control) | 1.15 fold enrichment (6-mer frequency, TF over GST control) | 1.14 fold enrichment (6-mer frequency, TF over GST control) | 1.2 fold enrichment (6-mer frequency, TF over GST control) | 1.23 fold enrichment (6-mer frequency, TF over GST control) | 1.22 fold enrichment (6-mer frequency, TF over GST control) |
